Laboratory results published in the supplement of paper PMC11732987, “Enantioselective OTUD7B fragment discovery through chemoproteomics screening and high-throughput optimisation” (Communications Chemistry, 2025).

Assays:
Assay in all cases: log2 ratio of Biotin-Ahx-Ub-VS probe labelling (fragment/DMSO); higher = less target engagement (more negative = stronger competition), active = hit call of the paper (q ≤ 0.05, log2 ratio ≤ -1)
Details in all cases: compound concentration: 200 uM; treatment time: 3 h
USP42 = target: T1, USP42 (UniProt Q9H9J4)
T1 sequence (whole entry): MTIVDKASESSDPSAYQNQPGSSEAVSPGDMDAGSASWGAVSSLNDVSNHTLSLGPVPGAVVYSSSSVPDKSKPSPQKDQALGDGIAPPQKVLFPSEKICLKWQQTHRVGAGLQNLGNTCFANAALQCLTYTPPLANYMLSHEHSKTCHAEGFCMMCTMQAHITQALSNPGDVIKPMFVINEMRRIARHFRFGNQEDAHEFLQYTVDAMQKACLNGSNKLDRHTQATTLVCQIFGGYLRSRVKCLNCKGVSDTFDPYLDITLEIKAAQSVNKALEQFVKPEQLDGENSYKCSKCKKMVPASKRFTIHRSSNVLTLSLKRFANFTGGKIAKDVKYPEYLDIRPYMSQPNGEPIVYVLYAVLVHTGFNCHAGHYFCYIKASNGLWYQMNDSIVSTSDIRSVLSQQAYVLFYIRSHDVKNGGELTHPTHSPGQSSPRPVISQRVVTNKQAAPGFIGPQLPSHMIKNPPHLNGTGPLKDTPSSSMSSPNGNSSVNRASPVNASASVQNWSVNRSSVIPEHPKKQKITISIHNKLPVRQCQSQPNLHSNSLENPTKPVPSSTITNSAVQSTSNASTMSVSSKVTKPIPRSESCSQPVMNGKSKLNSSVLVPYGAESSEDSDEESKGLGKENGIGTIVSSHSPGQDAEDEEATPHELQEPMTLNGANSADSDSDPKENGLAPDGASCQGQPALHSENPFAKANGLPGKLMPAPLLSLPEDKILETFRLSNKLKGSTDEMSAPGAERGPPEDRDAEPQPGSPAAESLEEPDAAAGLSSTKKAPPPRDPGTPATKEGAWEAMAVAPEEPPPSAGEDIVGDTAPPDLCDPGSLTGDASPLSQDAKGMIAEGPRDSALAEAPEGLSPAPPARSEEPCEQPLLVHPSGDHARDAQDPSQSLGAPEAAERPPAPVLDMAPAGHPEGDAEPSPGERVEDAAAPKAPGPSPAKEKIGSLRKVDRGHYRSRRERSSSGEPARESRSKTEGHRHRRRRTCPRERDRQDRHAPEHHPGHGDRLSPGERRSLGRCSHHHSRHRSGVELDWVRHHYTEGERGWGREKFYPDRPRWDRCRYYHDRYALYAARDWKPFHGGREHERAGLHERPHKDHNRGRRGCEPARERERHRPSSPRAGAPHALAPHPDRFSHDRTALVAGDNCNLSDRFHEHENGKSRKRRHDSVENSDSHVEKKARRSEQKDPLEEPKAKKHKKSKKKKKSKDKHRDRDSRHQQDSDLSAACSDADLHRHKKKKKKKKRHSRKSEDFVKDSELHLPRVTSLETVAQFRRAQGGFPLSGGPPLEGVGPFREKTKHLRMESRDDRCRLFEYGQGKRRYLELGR
Procedure, shortened: (§1)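 Each value is an average log2 ratio of fragment to vehicle, tested by unpaired t-test. The underlying Spectronaut label-free quantities were global-median-normalised, and only proteins with ≥2 unique peptides were included. Triplicate HEK293T lysate samples (495 µg) were exposed to fragment at 200 µM or vehicle for 3 h, then to Biotin-Ahx-Ub-VS at 0.5 µM final for 1 h, before NeutrAvidin enrichment of labelled DUBs, LysC and trypsin digestion, and diaPASEF LC-MS/MS.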

USP46 = USP46 (UniProt P62068)
Chain of USP46 (P62068 whole entry): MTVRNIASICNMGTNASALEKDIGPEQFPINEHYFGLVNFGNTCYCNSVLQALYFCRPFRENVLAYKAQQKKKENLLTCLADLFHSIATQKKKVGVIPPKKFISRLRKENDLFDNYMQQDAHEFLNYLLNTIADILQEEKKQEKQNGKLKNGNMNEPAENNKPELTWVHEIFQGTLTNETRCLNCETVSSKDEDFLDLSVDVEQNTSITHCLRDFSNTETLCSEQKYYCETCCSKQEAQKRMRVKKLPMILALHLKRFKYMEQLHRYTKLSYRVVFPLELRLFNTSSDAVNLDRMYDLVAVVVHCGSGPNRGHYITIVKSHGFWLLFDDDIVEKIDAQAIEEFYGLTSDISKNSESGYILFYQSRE
Procedure, shortened: as §1

USP47 = target: T2, USP47 (UniProt Q96K76)
T2 sequence (whole entry): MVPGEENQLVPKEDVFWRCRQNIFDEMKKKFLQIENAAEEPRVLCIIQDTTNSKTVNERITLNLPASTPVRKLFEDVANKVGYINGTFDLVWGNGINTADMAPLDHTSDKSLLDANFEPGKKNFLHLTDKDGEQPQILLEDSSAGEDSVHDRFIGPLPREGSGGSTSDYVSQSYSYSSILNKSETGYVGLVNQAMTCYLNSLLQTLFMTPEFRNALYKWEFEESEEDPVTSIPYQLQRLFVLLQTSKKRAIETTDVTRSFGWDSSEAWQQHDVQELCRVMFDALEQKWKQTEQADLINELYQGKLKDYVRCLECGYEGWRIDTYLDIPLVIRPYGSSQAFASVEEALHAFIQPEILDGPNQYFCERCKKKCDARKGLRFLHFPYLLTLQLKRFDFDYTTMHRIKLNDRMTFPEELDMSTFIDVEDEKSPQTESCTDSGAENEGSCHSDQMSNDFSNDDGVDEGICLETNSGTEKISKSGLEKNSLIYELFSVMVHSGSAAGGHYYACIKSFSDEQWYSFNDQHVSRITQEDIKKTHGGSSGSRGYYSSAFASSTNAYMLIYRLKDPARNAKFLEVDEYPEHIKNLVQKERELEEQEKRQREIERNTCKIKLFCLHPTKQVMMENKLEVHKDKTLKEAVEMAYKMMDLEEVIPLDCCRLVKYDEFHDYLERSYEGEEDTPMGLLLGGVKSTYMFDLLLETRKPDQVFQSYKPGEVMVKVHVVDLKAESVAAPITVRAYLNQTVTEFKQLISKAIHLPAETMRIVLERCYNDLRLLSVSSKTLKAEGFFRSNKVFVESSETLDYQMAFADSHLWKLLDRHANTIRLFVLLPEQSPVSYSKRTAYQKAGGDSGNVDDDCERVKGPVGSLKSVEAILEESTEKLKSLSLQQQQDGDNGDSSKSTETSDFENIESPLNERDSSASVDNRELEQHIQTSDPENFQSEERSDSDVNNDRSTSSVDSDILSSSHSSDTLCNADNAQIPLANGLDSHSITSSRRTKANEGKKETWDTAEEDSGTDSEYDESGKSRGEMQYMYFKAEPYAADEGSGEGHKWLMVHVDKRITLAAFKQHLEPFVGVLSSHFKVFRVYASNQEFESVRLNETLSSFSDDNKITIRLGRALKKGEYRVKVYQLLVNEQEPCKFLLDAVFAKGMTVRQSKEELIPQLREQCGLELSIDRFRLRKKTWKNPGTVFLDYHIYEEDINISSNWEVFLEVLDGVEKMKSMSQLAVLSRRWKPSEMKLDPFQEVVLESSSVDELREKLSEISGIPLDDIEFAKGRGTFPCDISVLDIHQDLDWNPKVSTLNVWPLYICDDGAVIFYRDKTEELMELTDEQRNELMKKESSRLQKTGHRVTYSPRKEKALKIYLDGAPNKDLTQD
Procedure, shortened: as §1

USP48 = target: T3, USP48 (UniProt Q86UV5)
T3 sequence (whole entry): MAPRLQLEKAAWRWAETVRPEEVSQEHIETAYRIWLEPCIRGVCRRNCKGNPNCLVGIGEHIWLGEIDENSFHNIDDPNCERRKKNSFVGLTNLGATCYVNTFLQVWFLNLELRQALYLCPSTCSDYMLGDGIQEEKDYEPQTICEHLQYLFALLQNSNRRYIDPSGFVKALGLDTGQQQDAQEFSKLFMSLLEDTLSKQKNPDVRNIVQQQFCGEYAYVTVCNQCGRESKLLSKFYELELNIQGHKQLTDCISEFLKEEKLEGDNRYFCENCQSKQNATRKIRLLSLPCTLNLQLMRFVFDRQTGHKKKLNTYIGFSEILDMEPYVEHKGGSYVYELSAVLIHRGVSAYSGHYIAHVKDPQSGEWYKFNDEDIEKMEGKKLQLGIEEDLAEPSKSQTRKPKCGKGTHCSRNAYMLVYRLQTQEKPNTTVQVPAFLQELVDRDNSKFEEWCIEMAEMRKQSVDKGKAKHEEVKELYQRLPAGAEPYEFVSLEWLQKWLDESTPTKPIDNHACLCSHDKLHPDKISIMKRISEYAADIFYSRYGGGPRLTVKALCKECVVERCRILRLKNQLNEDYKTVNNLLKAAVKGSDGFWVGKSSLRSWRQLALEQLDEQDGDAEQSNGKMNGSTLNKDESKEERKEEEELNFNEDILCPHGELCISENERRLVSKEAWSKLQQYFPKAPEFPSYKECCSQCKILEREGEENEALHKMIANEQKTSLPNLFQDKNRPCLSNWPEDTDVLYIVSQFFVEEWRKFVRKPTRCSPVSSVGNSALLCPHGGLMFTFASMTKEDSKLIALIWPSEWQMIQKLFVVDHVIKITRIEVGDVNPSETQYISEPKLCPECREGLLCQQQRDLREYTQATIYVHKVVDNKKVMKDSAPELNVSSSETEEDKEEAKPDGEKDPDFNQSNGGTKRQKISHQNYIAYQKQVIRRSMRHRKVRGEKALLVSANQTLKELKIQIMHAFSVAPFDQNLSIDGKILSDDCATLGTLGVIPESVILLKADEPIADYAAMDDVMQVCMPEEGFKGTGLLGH
Procedure, shortened: as §1

USP5 = target: T4, USP5 (UniProt P45974)
T4 sequence (whole entry): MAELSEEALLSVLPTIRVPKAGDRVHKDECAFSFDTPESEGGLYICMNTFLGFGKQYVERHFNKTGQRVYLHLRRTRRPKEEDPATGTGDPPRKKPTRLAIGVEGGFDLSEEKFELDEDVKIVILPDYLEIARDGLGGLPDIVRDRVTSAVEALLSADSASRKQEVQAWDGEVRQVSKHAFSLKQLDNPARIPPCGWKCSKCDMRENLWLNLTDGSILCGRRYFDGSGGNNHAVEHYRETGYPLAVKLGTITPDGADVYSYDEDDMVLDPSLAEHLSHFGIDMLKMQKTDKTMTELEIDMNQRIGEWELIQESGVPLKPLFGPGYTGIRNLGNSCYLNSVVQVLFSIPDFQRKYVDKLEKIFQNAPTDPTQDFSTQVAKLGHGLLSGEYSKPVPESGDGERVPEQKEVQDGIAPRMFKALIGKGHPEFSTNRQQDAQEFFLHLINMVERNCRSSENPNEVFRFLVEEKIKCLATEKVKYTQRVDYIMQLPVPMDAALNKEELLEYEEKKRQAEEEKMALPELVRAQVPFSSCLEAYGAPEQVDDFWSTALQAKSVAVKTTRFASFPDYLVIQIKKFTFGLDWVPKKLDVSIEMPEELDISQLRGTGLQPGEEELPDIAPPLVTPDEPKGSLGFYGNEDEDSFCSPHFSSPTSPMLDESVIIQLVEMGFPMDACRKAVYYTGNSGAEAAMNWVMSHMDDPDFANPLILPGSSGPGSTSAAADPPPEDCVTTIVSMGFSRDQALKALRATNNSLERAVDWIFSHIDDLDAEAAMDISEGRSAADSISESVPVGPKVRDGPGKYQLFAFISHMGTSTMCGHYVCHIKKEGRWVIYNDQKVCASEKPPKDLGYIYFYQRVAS
Procedure, shortened: as §1

USP54 = USP54 (UniProt Q70EL1)
Chain of USP54 (Q70EL1 whole entry): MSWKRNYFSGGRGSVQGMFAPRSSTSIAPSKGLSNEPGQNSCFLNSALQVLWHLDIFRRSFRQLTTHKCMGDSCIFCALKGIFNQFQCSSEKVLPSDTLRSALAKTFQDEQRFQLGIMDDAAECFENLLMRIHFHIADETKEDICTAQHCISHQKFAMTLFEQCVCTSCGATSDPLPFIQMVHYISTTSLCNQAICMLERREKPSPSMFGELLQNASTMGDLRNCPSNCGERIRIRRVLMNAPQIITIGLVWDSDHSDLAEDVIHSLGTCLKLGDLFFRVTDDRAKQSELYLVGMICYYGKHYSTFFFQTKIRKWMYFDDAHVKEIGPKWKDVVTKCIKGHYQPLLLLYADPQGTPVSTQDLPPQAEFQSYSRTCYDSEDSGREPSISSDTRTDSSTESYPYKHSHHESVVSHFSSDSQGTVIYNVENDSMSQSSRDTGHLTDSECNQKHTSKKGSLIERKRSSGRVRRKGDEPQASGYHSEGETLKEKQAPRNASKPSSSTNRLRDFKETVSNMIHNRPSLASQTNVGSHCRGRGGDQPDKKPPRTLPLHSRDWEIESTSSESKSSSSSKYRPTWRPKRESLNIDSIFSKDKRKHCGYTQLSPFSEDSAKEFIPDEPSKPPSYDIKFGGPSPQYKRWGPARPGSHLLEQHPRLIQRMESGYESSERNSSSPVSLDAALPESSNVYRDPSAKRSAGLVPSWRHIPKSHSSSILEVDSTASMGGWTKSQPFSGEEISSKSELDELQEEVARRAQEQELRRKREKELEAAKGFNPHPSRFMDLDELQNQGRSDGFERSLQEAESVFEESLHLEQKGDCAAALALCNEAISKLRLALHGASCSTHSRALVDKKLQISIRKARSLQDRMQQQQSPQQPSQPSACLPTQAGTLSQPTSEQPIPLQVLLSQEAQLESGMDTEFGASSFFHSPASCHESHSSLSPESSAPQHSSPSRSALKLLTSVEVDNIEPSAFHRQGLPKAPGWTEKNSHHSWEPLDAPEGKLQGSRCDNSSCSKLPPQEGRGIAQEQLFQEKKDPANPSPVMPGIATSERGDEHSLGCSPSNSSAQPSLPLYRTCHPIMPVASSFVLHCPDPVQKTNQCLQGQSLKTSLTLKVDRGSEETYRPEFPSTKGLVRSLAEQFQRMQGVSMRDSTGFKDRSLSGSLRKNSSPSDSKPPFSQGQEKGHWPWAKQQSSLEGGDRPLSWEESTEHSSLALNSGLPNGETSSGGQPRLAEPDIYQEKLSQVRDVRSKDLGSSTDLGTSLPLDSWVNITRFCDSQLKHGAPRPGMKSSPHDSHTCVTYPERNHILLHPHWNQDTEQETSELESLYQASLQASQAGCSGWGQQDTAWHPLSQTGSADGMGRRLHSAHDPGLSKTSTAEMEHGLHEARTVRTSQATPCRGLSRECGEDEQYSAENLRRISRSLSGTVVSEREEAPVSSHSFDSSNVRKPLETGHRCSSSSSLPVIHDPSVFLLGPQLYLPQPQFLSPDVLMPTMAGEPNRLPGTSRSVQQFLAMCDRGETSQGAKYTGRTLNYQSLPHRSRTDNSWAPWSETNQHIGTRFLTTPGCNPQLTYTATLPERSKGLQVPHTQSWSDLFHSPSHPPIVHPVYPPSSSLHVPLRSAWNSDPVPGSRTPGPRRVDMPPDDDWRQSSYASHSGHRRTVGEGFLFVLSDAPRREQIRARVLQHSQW
Procedure, shortened: as §1

USP7 = USP7 (UniProt Q93009)
Procedure, shortened: as §1

USP8 = target: T5, USP8 (UniProt P40818)
T5 sequence (whole entry): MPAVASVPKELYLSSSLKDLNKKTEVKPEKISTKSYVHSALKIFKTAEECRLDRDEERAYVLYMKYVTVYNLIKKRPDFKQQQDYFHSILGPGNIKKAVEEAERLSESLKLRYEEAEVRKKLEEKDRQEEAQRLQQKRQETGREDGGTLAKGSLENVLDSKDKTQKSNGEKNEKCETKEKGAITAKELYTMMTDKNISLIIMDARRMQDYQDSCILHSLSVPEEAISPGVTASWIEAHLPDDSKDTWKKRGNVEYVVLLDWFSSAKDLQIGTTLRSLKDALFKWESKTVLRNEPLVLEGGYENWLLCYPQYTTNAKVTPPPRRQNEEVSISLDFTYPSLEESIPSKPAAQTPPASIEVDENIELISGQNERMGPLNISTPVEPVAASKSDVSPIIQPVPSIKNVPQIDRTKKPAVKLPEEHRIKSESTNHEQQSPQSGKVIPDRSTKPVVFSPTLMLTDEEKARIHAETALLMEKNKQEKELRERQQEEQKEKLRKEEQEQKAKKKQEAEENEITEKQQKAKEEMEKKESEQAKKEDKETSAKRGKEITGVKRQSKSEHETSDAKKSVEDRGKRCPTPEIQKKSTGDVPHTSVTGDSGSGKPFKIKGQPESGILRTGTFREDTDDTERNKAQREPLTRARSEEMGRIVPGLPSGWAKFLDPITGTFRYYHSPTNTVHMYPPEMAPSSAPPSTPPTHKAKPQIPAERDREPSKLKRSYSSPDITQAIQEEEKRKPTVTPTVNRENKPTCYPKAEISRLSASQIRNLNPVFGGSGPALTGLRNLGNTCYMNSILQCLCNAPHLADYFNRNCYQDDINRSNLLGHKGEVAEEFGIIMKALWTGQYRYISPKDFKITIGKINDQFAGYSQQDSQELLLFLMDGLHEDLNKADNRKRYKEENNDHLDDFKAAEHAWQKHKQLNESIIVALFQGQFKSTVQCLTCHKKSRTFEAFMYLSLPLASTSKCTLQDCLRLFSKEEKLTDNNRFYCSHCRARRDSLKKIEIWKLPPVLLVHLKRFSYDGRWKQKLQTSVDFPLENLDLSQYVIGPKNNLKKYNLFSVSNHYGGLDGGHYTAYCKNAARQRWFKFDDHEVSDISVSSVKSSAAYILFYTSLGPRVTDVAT
Procedure, shortened: as §1

USP9X = USP9X (UniProt Q93008)
Chain of USP9X (Q93008 whole entry): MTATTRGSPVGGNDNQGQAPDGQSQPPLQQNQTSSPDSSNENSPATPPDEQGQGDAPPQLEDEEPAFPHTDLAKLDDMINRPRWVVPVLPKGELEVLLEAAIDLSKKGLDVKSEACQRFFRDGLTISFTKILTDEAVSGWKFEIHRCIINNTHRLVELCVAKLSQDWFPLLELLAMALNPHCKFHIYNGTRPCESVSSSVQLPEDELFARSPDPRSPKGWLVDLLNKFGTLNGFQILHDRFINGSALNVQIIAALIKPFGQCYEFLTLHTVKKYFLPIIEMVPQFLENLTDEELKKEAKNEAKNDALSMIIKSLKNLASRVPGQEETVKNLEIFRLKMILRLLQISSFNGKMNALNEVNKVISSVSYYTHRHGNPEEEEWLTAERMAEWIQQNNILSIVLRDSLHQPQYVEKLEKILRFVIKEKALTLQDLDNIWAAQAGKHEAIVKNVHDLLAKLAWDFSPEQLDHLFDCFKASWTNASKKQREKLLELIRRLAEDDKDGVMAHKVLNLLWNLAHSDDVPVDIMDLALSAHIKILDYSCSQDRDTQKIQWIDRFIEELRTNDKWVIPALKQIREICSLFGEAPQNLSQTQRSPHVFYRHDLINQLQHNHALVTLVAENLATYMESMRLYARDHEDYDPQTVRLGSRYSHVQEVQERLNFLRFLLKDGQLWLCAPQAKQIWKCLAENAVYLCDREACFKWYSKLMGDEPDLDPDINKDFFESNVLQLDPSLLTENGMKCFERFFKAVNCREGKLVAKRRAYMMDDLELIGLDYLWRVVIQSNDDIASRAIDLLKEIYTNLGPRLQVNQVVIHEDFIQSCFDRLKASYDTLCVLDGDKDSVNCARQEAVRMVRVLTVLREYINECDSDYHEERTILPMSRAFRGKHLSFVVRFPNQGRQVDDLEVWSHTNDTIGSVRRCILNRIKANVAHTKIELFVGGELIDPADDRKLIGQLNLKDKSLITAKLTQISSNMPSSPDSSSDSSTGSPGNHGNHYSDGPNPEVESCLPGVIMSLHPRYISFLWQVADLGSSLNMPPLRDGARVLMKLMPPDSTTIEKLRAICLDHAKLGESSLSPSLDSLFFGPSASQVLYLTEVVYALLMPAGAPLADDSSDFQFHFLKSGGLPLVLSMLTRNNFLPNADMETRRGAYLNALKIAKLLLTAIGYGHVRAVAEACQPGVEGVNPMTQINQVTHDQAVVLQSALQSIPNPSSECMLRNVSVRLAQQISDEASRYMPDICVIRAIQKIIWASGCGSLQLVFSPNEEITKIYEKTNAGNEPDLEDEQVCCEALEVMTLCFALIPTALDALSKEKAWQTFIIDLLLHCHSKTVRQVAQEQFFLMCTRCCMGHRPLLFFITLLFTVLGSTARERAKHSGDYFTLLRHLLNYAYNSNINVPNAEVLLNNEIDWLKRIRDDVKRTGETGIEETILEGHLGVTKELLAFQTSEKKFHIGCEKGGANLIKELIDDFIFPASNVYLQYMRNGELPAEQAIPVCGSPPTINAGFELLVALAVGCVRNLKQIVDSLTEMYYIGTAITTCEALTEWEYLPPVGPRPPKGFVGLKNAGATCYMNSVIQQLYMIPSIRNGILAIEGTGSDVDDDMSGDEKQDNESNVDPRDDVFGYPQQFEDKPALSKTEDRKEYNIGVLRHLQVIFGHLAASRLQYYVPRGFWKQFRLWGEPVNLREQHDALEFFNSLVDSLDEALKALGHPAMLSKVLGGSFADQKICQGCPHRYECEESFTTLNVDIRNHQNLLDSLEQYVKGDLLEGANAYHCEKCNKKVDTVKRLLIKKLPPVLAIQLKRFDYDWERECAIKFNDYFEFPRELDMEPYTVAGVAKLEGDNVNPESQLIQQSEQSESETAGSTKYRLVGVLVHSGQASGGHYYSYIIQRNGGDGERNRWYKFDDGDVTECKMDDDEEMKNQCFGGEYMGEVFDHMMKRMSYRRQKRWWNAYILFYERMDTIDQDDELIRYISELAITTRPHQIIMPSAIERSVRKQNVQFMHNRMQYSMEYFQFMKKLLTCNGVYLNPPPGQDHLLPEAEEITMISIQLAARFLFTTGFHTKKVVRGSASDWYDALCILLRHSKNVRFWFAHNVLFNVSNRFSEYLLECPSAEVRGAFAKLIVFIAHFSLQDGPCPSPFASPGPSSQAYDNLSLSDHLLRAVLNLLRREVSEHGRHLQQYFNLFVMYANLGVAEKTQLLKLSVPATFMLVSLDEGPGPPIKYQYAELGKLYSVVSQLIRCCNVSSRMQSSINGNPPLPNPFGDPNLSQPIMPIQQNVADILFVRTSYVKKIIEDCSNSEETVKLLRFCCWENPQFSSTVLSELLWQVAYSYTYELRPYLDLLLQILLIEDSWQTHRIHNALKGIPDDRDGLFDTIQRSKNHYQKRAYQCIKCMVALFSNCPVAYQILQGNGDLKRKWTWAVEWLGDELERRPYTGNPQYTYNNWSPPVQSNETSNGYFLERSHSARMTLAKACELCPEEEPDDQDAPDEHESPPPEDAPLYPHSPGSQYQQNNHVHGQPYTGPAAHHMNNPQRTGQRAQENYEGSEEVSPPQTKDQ
Procedure, shortened: as §1

UniProt O00487 = target: UniProt O00487
Chain of UniProt O00487 (O00487 whole entry): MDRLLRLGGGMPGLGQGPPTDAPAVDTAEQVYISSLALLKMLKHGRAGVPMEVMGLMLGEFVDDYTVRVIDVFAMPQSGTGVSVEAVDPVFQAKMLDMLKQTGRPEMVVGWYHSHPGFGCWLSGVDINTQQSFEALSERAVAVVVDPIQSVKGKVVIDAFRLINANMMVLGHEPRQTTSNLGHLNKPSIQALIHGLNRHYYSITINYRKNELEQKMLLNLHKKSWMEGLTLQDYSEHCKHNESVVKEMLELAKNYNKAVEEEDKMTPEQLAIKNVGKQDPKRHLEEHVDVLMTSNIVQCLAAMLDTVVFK
Procedure, shortened: as §1

Measured: log2 ratio of Biotin-Ahx-Ub-VS probe labelling

O=C(CCl)N1CCOCC1C1CC1 (stereo not given)
inactive: USP42 -0.112 | USP46 0.00778 | USP47 -0.0311 | USP48 0.0155 | USP5 0.147 | USP54 0.967 | USP7 -0.145 | USP8 -0.168 | USP9X -0.18 | UniProt O00487 -0.226
